Tau fluor counter: counter-screen for tau fibril formation inhibitors | tau K18 P301L Alexa594 fluorescence, heparin fibrillization | Potency, µM (titrated, usually from 57.7 µM), inactives show at the top dose activity change, negative = decrease | actives 0.93% (n = 280,000); also: potency is read from the fitted curve at half-maximal effect; nearly all actives have a fitted effect of over 55% in size
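Human tau K18 P301L (15 uM unlabeled, 0.24 uM Alexa 594-labeled) in 100 mM sodium acetate pH 7 with 20 uM heparin, 6 hr at 37 C. ThT 30 uM added, 1 hr ambient; Alexa 594 FP and total fluorescence read at 555/632 nm.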
Tau fibril FP: inhibitors of human tau fibril formation. P10636. K18 P301L tau heparin fibrillization, Alexa594 FP, 6 h. Potency, µM (titrated, usually from 57.7 µM), inactives show at the highest dose activity, negative = inhibition, most hits filed as inhibitors. actives 0.39% (n = 280,000). AID 1468; also: potency is read from the fitted curve at half-maximal effect; nearly all actives have a fitted effect of over 55% in size
Target sequence (P10636 561-689 P618L limits assumed): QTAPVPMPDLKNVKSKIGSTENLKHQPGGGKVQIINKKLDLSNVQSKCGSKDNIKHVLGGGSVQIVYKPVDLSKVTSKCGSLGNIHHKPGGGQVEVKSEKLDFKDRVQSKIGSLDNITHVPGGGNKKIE
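Compound effects on tau fibrillization are measured by Alexa 594 fluorescence polarization (ex 555, em 632 nm). K18 P301L tau is used at 15 uM with 0.24 uM labeled tracer, and 20 uM heparin induces aggregation over 6 hr at 37 C.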
G9a block: G9a (human) methyltransferase inhibition. Potency, µM (highest dose often 102 µM), for the others: top-dose activity, negative = inhibition, usual class: inhibitors. actives 8.8% (n = 350,000). Q96KQ7. AID 504332. G9a H3K9 monomethylation, AlphaScreen, 2 h; also: potency is read from the fitted curve at half-maximal effect; nearly all actives have a fitted effect of over 75% in size
Target sequence (Q96KQ7 913-1193 limits assumed): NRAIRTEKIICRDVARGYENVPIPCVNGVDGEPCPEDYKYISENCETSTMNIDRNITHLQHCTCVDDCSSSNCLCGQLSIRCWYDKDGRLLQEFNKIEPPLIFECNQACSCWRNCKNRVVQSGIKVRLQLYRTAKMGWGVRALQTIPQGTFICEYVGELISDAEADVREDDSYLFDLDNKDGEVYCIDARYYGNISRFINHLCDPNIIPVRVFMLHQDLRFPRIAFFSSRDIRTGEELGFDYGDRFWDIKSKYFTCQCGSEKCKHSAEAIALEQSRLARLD
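AlphaScreen read-out: biotin-H3K9 peptide (500 nM) methylation by 20 nM enzyme with 20 uM SAM, 2 h at room temperature after 15 min compound preincubation; anti-monomethyl H3K9 antibody plus donor/acceptor beads, 10 min dark.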
FBPA coupling cs: counter-screen for Giardia aldolase inhibitors: coupling enzyme system; coupling enzyme system counterscreen, AmpLite Red fluorescence; activity change, negative = inhibition, % at 58.2 µM, hits read low; actives 0.67% (n = 290,000); AID 2472; in the data active = activity change below about -30%
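Fluorescence at 525 nm excitation and 598 nm emission measured inhibition of the coupled detection system without aldolase. Compounds (at 57.5 uM final) were preincubated 10 min at room temperature with coupling enzyme reagent before a 20 min substrate/AmpLite Red step.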
Sfp PPTase inh: blocks B. subtilis Sfp PPTase activity; Q9F4F7; AID 1490; actives 3.5% (n = 310,000); Biochemical Sfp PPTase activity, qHTS; Potency, µM, for the others: largest response in the series, negative = inhibition, actives largely listed as inhibitors;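 also: the enzyme is Sfp with the accession as filed and its product quenches rhodamine fluorescence; potency is read from the fitted curve at half-maximal effect; 0% = enzyme reaction without inhibitor and -100% = no enzyme wells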
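Sfp 15 nM + cpd, 15 min RT; start w/ rhodamine-CoA 5 uM, BHQ-2-YbbR 12.5 uM (final); 50 mM Hepes pH 7.6, 10 mM MgCl2, 0.01% NP-40, 0.01% BSA; read 525/598 nm at 0 and 30 min.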
Tau fibril ThT: blocks human tau fibril formation measured by thioflavin T; P10636; Potency, µM (titrated, usually from 57.4 µM), inactives show at the top dose activity, negative = inhibition, hits mostly inhibitors; actives 2.1% (n = 270,000); recombinant tau K18 P301L, heparin-induced fibrillization, ThT fluorescence; also: potency is read from the fitted curve at half-maximal effect; nearly all actives have a fitted effect of over 55% in size
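ThT emission at 510 nm, taken 1 hr after adding 30 uM dye, quantifies aggregates formed when 20 uM heparin acts on human tau K18 P301L for 6 hr at 37 C.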
The depositor's hits bear a star; u = inconclusive; x = no result shown; [ ] = dose if it differs, or a comment. A selection: hits, their analogues and other compounds. The true share with any hit is near 11%. Unless noted, calls follow the shape of the dose curve; as a rule, active = well fitted curve in the direction sought with a large enough effect; inconclusive = small, poorly fitted or top-dose-only effect, or another doubt; inactive = no such curve, though single readings can be large; an effect the other way counts as inactive or inconclusive. Unless noted, % is scaled to controls: 0 for no effect and ±100 for the full control effect.

SMILES | Tau fluor counter | Tau fibril FP | G9a block | FBPA coupling cs | Sfp PPTase inh | Tau fibril ThT
CC1CCN(C(=O)CSc2nnc(Cc3cc(=O)[nH]c(=O)[nH]3)n2-c2ccc(Cl)cc2)CC1 | -9% | 4% | 35µM* | 2 | -22% | -13%
O=C(Nc1nnc(-c2cccs2)s1)C1CC1 | -2% | -11% | 22µM* | 1 | -48% | -1%
NNC(=O)CSc1c(-c2ccccc2)c2cc(Cl)ccc2[nH]c1=O | x | x | 6%[2.33 µM] | -3 | 5% | x
COC(=O)CSc1[nH]c(=O)cc(C)c1C#N | -7% | -3% | 1% | -1 | 10% | -7%
COc1ccc(-n2c(CNC(=O)c3ccc(S(=O)(=O)N4CCCC4)cc3)n[nH]c2=S)cc1 | -2% | -1% | u | 3 | -2% | -13%
COc1ccc(COc2cc(-c3cccc(OC)c3)nc3ccc(N)cc23)cc1 | 13µM*[quencher] | u | 45µM* | -1 | -11% | u
COc1ccccc1-c1cc(C(=O)Nc2cccnc2Cl)no1 | x | x | -12%[59 µM] | 0 | 19% | x
COc1ccc(CNCc2c(F)cccc2F)cc1OC | x | x | 10µM* | 0 | -7% | x
O=C(Oc1oc(-c2ccco2)nc1C=Nc1ccccc1)c1ccoc1 | -6% | -26% | 7.1µM* | -3 | 20µM* | u
Nc1[nH]n(-c2ccccc2)c(=O)c1N=Nc1ccc2ncsc2c1 | 5µM*[quencher] | u | x | 2 | 50µM* | 2.2µM*
Cc1ccc(CNC(=O)C2CCCN2C(=O)Nc2ccccc2)cc1 (centres undefined) | x | x | 7% | 1 | 14% | x
COc1ccc(CNCc2ccc(F)cc2)c(OC)c1 | x | x | 15% | 1 | 7% | x
CCc1cccc(C)c1NC(=O)CCCn1c(C)c2cnn(-c3ccccc3)c(=O)c2c1C | -9% | 1% | 6%[59 µM] | x | x | -10%
O=C(O)COc1ccc(/C=N/n2c(COc3ccccc3)nc3ccccc3c2=O)cc1 | -1% | 7% | u | 6 | 26% | 1%
CC[C@@H]1C(c2ccc(F)cc2)=NN(c2ccc(Br)cc2)[C@H]1C(=O)N1CCOC1=O | 10µM*[quencher] | 8% | 109%[59 µM] | -3 | 39% | u
O=C1Nc2ccccc2/C1=N\N=C\C1=C(N2CCOCC2)C(=C\c2ccccc2)/CC1 | u | u | u | -4 | 32µM* | 7.1µM*
CCn1c(=O)c2cc(C(=O)N3CCN(c4cccc(OC)c4)CC3)sc2c2ccccc21 | -22% | 7% | -38%[59 µM] | x | x | u
CCN(CC)CCOc1ccc(-c2nc3cc(Cl)ccc3s2)cc1 | x | x | -48%[12.7 µM] | x | -18% | x
O=C(Oc1coc(CSc2ncccn2)cc1=O)c1cccc([N+](=O)[O-])c1 | u | 10% | 56µM* | 2 | -1% | u
Cc1ccc(-c2n[nH]c(=S)n2/N=C/c2sccc2C)cc1 | -20% | -4% | 0.63µM* | 0 | -6% | -6%
CCN(CC)CCCN1C(=O)c2oc3ccccc3c(=O)c2C1c1cccnc1 (centres undefined) | 3% | 2% | 50µM* | 5 | 13% | -7%
O=C(COc1ccc(Br)cc1)NCC1COc2ccccc2O1 (centres undefined) | x | x | 16%[59 µM] | x | x | x
O=C1/C(=C/c2ccc(F)cc2)SC(=S)N1N1CCOCC1 | 0% | -8% | 35%[12.7 µM] | 2 | -11% | -6%
Clc1nnc(N/N=C/c2ccccc2)c2ccccc12 | u | u | -16% | 1 | -20% | u
N#C/C(=C\c1ccc(N2CCOCC2)o1)C(=O)NCC1CCCO1 (centres undefined) | -12% | 3% | x | -2 | -1% | -3%
SMILES | Tau fluor counter | Tau fibril FP | G9a block | FBPA coupling cs | Sfp PPTase inh | Tau fibril ThT
COc1cccc(CN2CCN(Cc3cc(OC)c(OC)c(OC)c3)CC2)c1OC | x | x | 2.8µM* | 1 | -20% | x
CN(c1ccc(C(=O)NCc2ccco2)cc1)S(C)(=O)=O | 12% | 10% | 17%[12.7 µM] | 0 | 14% | 8%
COc1ccccc1/C=C1\SC(=S)N(CCC(=O)Nc2ccc(C(=O)O)c(O)c2)C1=O | x | x | 50µM* | 14 | -10% | x
COC(=O)Cn1c(C2CC(=O)N(c3c(C)cccc3C)C2)nc2ccccc21 (centres undefined) | -2% | -7% | 14µM* | x | x | -2%
O=C(Nc1ccccc1)N1CCC2(CC1)CCN(C(=O)c1cnccn1)CC2 | x | x | 3%[12.7 µM] | 1 | 10% | x
O=C(CCCSc1nc2ccccc2[nH]1)N1CCN(c2ccccc2)CC1 | -12% | 1% | 45µM* | 2 | -2% | u
COc1ccc(S(=O)(=O)N2CCCC(C(=O)NC3CC3)C2)cc1OC (centres undefined) | x | x | -8% | x | x | x
C=C(C)CCC1(C)NC(=O)N(c2ccccc2)N1 (centres undefined) | 3% | 3% | u | 0 | -9% | -5%
CCc1cc(C(=O)Nc2ncccc2O)sc1C | x | x | 37% | -3 | 12% | x
COc1cccc(/C=N/N2C(=O)CSC2=S)c1O | u | u | 8.9µM* | -1 | u | 16µM*
COc1cccc(OCc2nc3ccccc3n2CCOc2ccccc2)c1 | -16% | -3% | 9%[59 µM] | x | x | -16%
COc1ccc(/C=C2\SC(=S)N(CC3CCCO3)C2=O)cc1 (centres undefined) | -27% | -10% | x | -3 | -4% | u
COc1ccccc1-c1noc(CCC(=O)Nc2cccc(C)c2)n1 | -17% | -1% | 35µM* | 2 | u | -15%
Cc1cc(C)cc(NC(=O)CSc2nc(=O)[nH]c3c2CCC3)c1 | -24% | u | -6%[59 µM] | x | x | u
Nc1nnc(/C=C/c2ccccc2Cl)s1 | -11% | -4% | 50µM* | 0 | -24% | -18%
O=C(NCCN1CCc2ccccc2C1)C1CCN(S(=O)(=O)N2CCCCC2)CC1 | 2% | 3% | 50µM* | 0 | u | 3%
O=C(CNC(=O)C1CCCCC1)NC1CCCCC1 | x | x | 24% | 0 | 9% | x
NS(=O)(=O)c1cc(Cl)c(NC(=O)COC(=O)c2ccccn2)c(Cl)c1 | x | x | 3.2µM* | x | x | x
N#Cc1c(-c2ccccc2F)cc(C2CC2)nc1SCC(=O)c1cccs1 | -28% | -22% | 45µM* | 0 | 3% | 4%
c1ccc(CNc2nc(-c3cccnc3)nc3ccccc23)cc1 | x | x | -3% | 0 | -8% | x
O=S(=O)(Nc1nc2ccccc2nc1N1CCN(c2ccccc2F)CC1)c1ccc(Cl)cc1 | u | 4% | u | 25 | -8% | u
CCOC(=O)c1cc(C#N)c(SCc2cccc3ccccc23)nc1C | -16% | -12% | 38%[59 µM] | 1 | 19% | -1%
